From PubChem BioAssay (NCI)
About 83,000 compounds went through this panel and 20% of them were active in at least one assay; those are over-represented in the sample as a whole.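 Testing used 96-well plates and a 48-hour single-concentration exposure. Example: -40 means 40% of the starting cells died.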 The source made the active and inactive calls. How the source made its calls: active means growth percent below 10; inactive means the rest.

What was measured:
Assay in all cases: NCI-60 one-dose screen, 48 h (100 = growth as untreated, 0 = no growth, -100 = all killed)
Conditions in all cases: 10 µM unless noted
[1] = test system: NCI-H23 lung
[2] = test system: NCI-H226 lung
[3] = test system: NCI-H322M lung
[4] = test system: HOP-62 NSCLC
[5] = test system: NCI-H460 lung
[6] = test system: HOP-92 NSCLC
[7] = test system: NCI-H522 lung
[8] = test system: A549/ATCC NSCLC
[9] = test system: 786-0 renal
[10] = test system: COLO 205 colon
[11] = test system: DU-145 prostate
[12] = test system: K-562 leukemia
[13] = test system: MALME-3M melanoma
[14] = test system: MDA-MB-231 breast
[15] = test system: RXF 393 renal
[16] = test system: SF-268 CNS
[17] = test system: SF-295 CNS
[18] = test system: SF-539 CNS
[19] = test system: UACC-257 melanoma
[20] = test system: M14 melanoma

Measured: growth

COc1ccc2nc3c(n2c1)C(=O)C(=O)c1ccccc1-3
active: [1] -42.1% | [3] -60.9% | [4] -72.9% | [7] -69.9% | [8] -24.3% | [9] 8.6% | [11] -92.5% | [12] -18.2% | [13] -90.1% | [15] -16.9% | [16] 2.6% | [17] -95.3% | [18] -95.3% | [19] -83.2%
inactive: [2] 14.9% | [5] 14.9% | [6] 37.4% | [10] 42.7% | [14] 16.7%

N#Cc1nc(-c2ccccc2)oc1S(=O)(=O)NCC(c1ccc(Cl)cc1)N1CCCCC1 (centres undefined)
active: [7] -18.3% | [12] 8.67%
inactive: [1] 78.5% | [2] 117% | [3] 85.3% | [4] 96.3% | [5] 77.2% | [6] 79.4% | [8] 89.2% | [9] 87.1% | [10] 79.3% | [11] 84.4% | [13] 96.8% | [14] 89.3% | [15] 101% | [16] 78% | [17] 102% | [18] 87.5% | [19] 88.1% | [20] 76.4%

O=C(Nc1ccc(S(=O)(=O)NC2CCCCCC2)cc1)C(c1ccccc1)S(=O)(=O)c1ccc(F)cc1 (centres undefined)
inactive: [3] 17.1% | [9] 20.4% | [14] 13.8% | [16] 24.3%
active: [1] 9.28% | [2] -21.5% | [4] -17.4% | [5] 1.37% | [6] -12.2% | [7] -16% | [8] -12.4% | [10] -18% | [11] 9.51% | [12] 7.42% | [13] -4.32% | [15] -33.6% | [17] -13.8% | [18] 9.02% | [19] -24.6% | [20] 2.29%

C=C1C(=O)O[C@H]2[C@H]1CC/C(COC(=O)c1cccnc1)=C\CC[C@@]1(C)O[C@@H]21
inactive: [1] 79% | [2] 78.5% | [3] 104% | [4] 85.2% | [5] 84.8% | [6] 49.2% | [7] 28.7% | [8] 80.1% | [9] 63.8% | [10] 52.9% | [11] 16.4% | [12] 16.4% | [13] 66.9% | [14] 79.9% | [15] 46% | [16] 90.7% | [17] 102% | [18] 60.2% | [19] 57.8% | [20] 58.3%
